KDM5B inh – Primary screen for KDM5B Histone Demethylases FDH-coupled qHTS; Lysine-specific demethylase 5B (Homo sapiens), Q9UGL1; KDM5B demethylase, FDH-coupled NADH fluorescence (FDH is formaldehyde dehydrogenase); Potency, µM (top dose mostly 57.7 µM), actives largely listed as inhibitors; 220,000 tested, 2.6% active; active = well fitted inhibition curve with a large enough effect; note: nearly all actives have a fitted effect of over 70% in size
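KDM5BΔAP (200 nM final) in 50 mM HEPES pH 7.5, 0.01% Tween-20 was preincubated 10 min at RT with compound over a concentration range. Substrate mix (H3K4me3 12.5 µM, α-KG 25 µM, Fe²⁺, ascorbate, NAD⁺, FDH) was added, and NADH fluorescence change over 30 min gave dose-response curves.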
Numbers stand for hits; 0 = inactive; [ ] = remark or other dose. This is one part of a sample in which hits are shown more often than they occur.

SMILES	KDM5B inh
O=C(O)/C(=C/c1ccncc1)NC(=O)c1ccccc1	0
O=C(c1cccc2[nH]ccc12)N1CC(Oc2ccc(-c3nc(-c4ccccc4)no3)cc2)C1	11µM
COc1ccccc1CCc1nc(-c2nnn3c2COC(c2ccc(C)cc2)C3)no1 (configuration not stated)	0
COc1cccc(-c2cc(C3CCN(C(=O)Nc4ccc(C)cc4C)CC3)[nH]n2)c1	0
NC1=NC(c2c[nH]c3ccccc23)n2c(nc3ccccc32)N1 (configuration not stated)	0
O=C(O)c1ccc(CN2C[C@H](O)C[C@H]2c2nc(C3CC3)no2)cc1	0
CCCn1c(CSc2nnc(C3CC3)n2-c2ccccc2)nc2cc(S(=O)(=O)N(C)C)ccc21	0
Cc1cnc(C2CCC2)n1CC1CCN(C(=O)CCc2ccccc2)CC1	0
O=C(c1cccnc1)N1C[C@@H]2OCC(=O)N(CC3CCCCC3)[C@@H]2C1	0
Cc1ccccc1-n1cc(-c2ccnc(NC(C)Cc3ccncc3)n2)cn1 (configuration not stated)	25µM
CCCCn1cnc2c1c(=O)n(CC(=O)Nc1ccccc1OC)c(=O)n2CCCC	0
COCCn1c(=O)c2c(n1Cc1ccccc1)CN(Cc1cccnc1OC)CC2	35µM
CC(C)c1ccc(-c2nc(C3CC(=O)N(c4ccc(F)cc4)C3)no2)cc1 (configuration not stated)	0
O=C(NCCc1ccc(Cl)cc1)c1nc(-c2ccc(Cl)cc2Cl)c2cnccn12	56µM
O=C1NC2(CCCN(Cc3ccc(C(F)(F)F)cc3)C2)COc2ccccc21 (configuration not stated)	25.1µM
Cc1nc(C)c(C(=O)N2CCCCCCNC(=O)[C@@H]3CCCC[C@@H]32)s1	0
COCC(=O)N1CCN(Cc2nc(-c3cccs3)oc2C)CC1	0
NC1CCc2nn(CC(=O)N(Cc3ccccc3)Cc3ccco3)c(=O)n2CC1 (configuration not stated)	0
Cc1ccc(-c2cn3c(n2)CO[C@@H](CNC(=O)c2ccccc2)C3)cc1	31.6µM
COCCn1nc2n(c1=O)CCN(Cc1sccc1C)CC2	0
CCOc1ccc2nc(SCC(=O)N3CCN(S(=O)(=O)c4ccccc4)C3C(C)C)[nH]c2c1 (configuration not stated)	0
Cc1ccccc1-c1onc(C)c1C(=O)NCc1ccc(Cl)cc1	0
CCC(C)C(=O)NCc1cccc(COC)c1 (configuration not stated)	0
Cc1ccn2c(C(=O)N[C@H](c3cnn(C)c3)C3CC(O)C3)nnc2n1 (some centres not stated)	0
Cc1cccc(CN2CCCC3(CCN(c4nc5ccccc5o4)C3)C2=O)c1 (configuration not stated)	0
SMILES	KDM5B inh
COc1ccc(OC)c(-c2nc3c(C)cccc3cc2CN2CCCC(O)C2)c1 (configuration not stated)	0
CCOc1c(Cl)cc(Cl)cc1CNCc1ccncc1	0
O=C(NCc1nnc2ccc(-c3ccccc3)nn12)c1ccc(F)cc1	31.6µM
CC(C)NC(=O)C1c2ccccc2C(=O)N(C2CCCC2)C12CCCC2 (configuration not stated)	0
Cc1ccc(C)c(C(=O)N[C@@H]2CN(c3ccncn3)C[C@H]2CO)c1	0
Cc1ccc(N2C(=O)c3cc(-c4ccco4)nn3CC2(C)C(=O)NC2CCCCC2)cc1 (configuration not stated)	0
O=[S+]1([O-])NC2(CCCN(Cc3c(F)cccc3F)C2)COc2ccccc21 (configuration not stated)	0
Cc1ccc(-c2noc(C3CCCN3Cc3ccccc3)n2)nn1 (configuration not stated)	0
CC1CCC(NC(=O)C2(c3ccccc3)CC2)CC1 (configuration not stated)	0
CC(NC(=O)C(Cc1ccccc1)NC(=O)OC(C)(C)C)c1ccc(O)cc1 (configuration not stated)	0
COCCOc1ncccc1-c1noc([C@@H]2CCCN2C2CCN(C)CC2)n1	0
O=C(Cc1cccs1)NCc1nnc2ccc(-c3ccccc3)nn12	0
NC(=O)Cn1ccc2cc(OCC3CCN(c4cc(NC5CC5)ncn4)CC3)cnc21	39.8µM
Cc1ccc(S(=O)(=O)N2CCCN(C)c3ccccc32)c(C)c1	0
CCc1cccc(NC(=O)CN2C(=O)NC(c3ccc(C)cc3)C3=C2COC3=O)c1 (configuration not stated)	0
Cc1ccc(C2=NC3(CCN(C(=O)Cc4cccs4)CC3)ON2)cc1	0
O=C(CC1C(=O)NCCN1Cc1ccccc1)NC1C2CC3CC(C2)CC1C3 (configuration not stated)	0
CC1CCC(NC(=O)C2CC(=O)Nc3cc(F)ccc32)CC1 (configuration not stated)	0
CCc1ccc(NC(=O)CCS(=O)(=O)c2cc(-c3cc(C)no3)ccc2OC)cc1	0
COCCN1CC(CO)C2(CCN(C(=O)Cc3c(C)noc3C)CC2)C1 (configuration not stated)	0
